Results filed as inconclusive are left out. The source made the active and inactive calls. Unless noted, the call rests on the fitted dose curve; in most records, active means well fitted curve in the direction sought with a large enough effect in the repeat runs; inconclusive means weak or mixed curves; inactive means no such curve, though single readings can be large; an effect the other way counts as inactive or inconclusive.

Assay [1] concerns the target Acetylcholinesterase (Homo sapiens) (UniProt P22303). Nature of the assay: Acetylcholinesterase (AChE) small molecule antagonists: fluorescence cell-based qHTS assay (AID 1347398; calls by dose curve; further: nearly all actives have a fitted effect of over 50% in size; further: potency means the concentration at half of the fitted maximal effect). Particulars: Potency: AChE activity. In a few lines: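 Thiocholine generated from acetylthiocholine by SH-SY5Y cell AChE is detected with Thiolite Green (Ex/Em 490/520 nm) after 40 min at room temperature, following 30 min compound pretreatment at 37 C.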
Background: In qHTS, concentration-response curves come from the screen itself.

Assay [2] shares this target. Nature of the assay: Acetylcholinesterase (AChE) small molecule antagonists: enzyme-based qHTS assay with human liver microsomes (AID 1347399; calls by dose curve; further: nearly all actives have a fitted effect of over 60% in size). As to conditions: Potency: qHTS inhibition. In a few lines: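 Recombinant human AChE (50 mU/mL in the enzyme mix) and human liver microsomes (0.25 mg/mL final) were preincubated with compound and NADPH (0.25 mg/mL final) for 30 min at 37 C. Acetylthiocholine/DTNB was then added; thiocholine was read colorimetrically after 10 min at room temperature.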

In assay [3] the target is Cytochrome P450 2D6 (Homo sapiens) (UniProt P10635). Nature of the assay: Cytochrome P450 Family 2 Subfamily D Member 6 (CYP2D6) small molecule antagonists: luciferase reporter qHTS assay (AID 1671196). Further: nearly all actives have a fitted effect of over 50% in size. Further: potency means the concentration at half of the fitted maximal effect. In a few lines:
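Luminescence (RLU), read 20 min after detection reagent, indicated CYP2D6 conversion of proluciferin to luciferin during a 1 h NADPH-dependent reaction at room temperature.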

The target in assay [4] is Cytochrome P450 2C9 (Homo sapiens) (UniProt P11712). Nature of the assay: Cytochrome P450 Family 2 Subfamily C Member 9 (CYP2C9) small molecule antagonists: luciferase reporter qHTS assay (AID 1671198). Further: nearly all actives have a fitted effect of over 50% in size. Further: potency means the concentration at half of the fitted maximal effect. In outline: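 CYP2C9 activity was measured with a P450-Glo proluciferin substrate. Enzyme–substrate mix was held with compound for 10 min at room temperature, then NADPH regeneration solution was added for 1 h at 37C. Luciferin product was read as luminescence.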
(In a reporter assay the amount or activity of a reporter protein is the signal.)

In assay [5] the target is Cytochrome P450 1A2 (Homo sapiens) (UniProt P05177). Nature of the assay: Cytochrome P450 Family 1 Subfamily A Member 2 (CYP1A2) small molecule antagonists: luciferase reporter qHTS assay (AID 1671199). Further: nearly all actives have a fitted effect of over 50% in size. Further: potency means the concentration at half of the fitted maximal effect. In a few lines:
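CYP1A2 turnover of a luminogenic substrate was quantified after 1 h with NADPH regeneration at room temperature. Furafylline served as positive control.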

The target in assay [6] is Cytochrome P450 3A4 (Homo sapiens) (UniProt P08684). Nature of the assay: Cytochrome P450 Family 3 Subfamily A Member 4 (CYP3A4) small molecule antagonists: luciferase reporter qHTS assay (AID 1671201). Further: nearly all actives have a fitted effect of over 50% in size. Further: potency means the concentration at half of the fitted maximal effect. In a few lines:
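CYP3A4 activity was followed with a P450-Glo proluciferin substrate. Test compounds in DMSO were preincubated 10 min; NADPH regeneration then ran 1 h, and light output was read 20 min after detection reagent.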

Assay [7] addresses Cytochrome P450 2C19 (Homo sapiens) (UniProt P33261). Nature of the assay: Cytochrome P450 Family 2 Subfamily C Member 19 (CYP2C19) small molecule antagonists: luciferase reporter qHTS assay (AID 1671197). Further: nearly all actives have a fitted effect of over 65% in size. Further: potency means the concentration at half of the fitted maximal effect. In outline: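 Enzyme-substrate mix with proluciferin substrate (P450-Glo CYP2C19 system) preincubated with compounds 10 min at room temperature; NADPH regeneration solution added, 37C for 1 h; detection reagent stops reaction, luminescence read after 20 min. Ketoconazole positive control.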

In assay [8] the target is Voltage-gated inwardly rectifying potassium channel KCNH2 (Homo sapiens) (UniProt Q12809). Nature of the assay: Human Ether-a-go-go-Related Gene (hERG) channel small molecule antagonists: fluorescence cell-based qHTS assay (AID 1671200). In outline: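 In this thallium-flux screen, overnight-cultured U2OS cells bearing the channel are dye-loaded in darkness for an hour, rested 10 min at room temperature, and then monitored kinetically at 480/540 nm for two minutes post-stimulus.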
Voltage-gated inwardly rectifying potassium channel KCNH2 (Homo sapiens), sequence (Q12809 whole entry, looked up): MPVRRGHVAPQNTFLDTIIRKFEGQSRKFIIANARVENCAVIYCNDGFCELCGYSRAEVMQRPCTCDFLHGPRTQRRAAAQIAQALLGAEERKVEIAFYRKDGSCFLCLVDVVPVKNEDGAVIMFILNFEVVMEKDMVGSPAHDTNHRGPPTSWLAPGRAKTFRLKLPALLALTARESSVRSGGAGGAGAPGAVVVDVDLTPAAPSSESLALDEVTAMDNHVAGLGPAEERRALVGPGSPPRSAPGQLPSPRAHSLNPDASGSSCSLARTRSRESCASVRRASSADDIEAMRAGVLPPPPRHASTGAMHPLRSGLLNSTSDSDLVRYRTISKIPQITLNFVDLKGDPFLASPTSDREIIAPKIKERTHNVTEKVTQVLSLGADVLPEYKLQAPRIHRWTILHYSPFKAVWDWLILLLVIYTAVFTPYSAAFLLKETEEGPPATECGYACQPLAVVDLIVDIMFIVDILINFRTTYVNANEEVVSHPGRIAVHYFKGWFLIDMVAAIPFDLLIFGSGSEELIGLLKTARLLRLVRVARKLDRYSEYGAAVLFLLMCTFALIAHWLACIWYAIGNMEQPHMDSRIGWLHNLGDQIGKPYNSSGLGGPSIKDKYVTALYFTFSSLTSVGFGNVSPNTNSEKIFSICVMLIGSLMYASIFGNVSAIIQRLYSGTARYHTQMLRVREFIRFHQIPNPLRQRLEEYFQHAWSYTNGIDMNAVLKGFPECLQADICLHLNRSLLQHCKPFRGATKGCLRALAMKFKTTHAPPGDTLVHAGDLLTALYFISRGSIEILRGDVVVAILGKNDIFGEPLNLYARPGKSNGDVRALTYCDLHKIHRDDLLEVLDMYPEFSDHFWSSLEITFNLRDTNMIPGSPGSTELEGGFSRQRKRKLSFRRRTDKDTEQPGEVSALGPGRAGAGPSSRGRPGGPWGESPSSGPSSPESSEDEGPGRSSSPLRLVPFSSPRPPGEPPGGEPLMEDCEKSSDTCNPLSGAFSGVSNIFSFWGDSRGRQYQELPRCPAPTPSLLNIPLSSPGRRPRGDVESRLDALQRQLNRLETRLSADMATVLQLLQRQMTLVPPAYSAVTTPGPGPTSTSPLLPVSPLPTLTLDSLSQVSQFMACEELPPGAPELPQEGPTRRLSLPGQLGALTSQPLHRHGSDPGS

Cytochrome P450 3A4 (Homo sapiens), sequence (P08684 whole entry, looked up): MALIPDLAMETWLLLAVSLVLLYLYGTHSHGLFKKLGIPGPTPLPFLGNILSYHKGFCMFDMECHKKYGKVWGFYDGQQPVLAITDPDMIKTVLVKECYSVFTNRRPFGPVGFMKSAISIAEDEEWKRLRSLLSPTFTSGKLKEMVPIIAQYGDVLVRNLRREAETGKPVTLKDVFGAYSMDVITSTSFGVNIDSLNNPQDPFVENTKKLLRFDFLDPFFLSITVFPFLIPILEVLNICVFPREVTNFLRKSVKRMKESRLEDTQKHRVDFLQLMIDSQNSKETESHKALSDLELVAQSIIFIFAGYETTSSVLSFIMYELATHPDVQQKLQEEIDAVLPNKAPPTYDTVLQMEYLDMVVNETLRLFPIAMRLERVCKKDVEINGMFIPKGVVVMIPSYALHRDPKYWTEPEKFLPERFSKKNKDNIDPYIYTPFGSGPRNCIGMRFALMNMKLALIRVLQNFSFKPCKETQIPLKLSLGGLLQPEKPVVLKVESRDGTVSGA
Cytochrome P450 2D6 (Homo sapiens), sequence (P10635 whole entry, looked up): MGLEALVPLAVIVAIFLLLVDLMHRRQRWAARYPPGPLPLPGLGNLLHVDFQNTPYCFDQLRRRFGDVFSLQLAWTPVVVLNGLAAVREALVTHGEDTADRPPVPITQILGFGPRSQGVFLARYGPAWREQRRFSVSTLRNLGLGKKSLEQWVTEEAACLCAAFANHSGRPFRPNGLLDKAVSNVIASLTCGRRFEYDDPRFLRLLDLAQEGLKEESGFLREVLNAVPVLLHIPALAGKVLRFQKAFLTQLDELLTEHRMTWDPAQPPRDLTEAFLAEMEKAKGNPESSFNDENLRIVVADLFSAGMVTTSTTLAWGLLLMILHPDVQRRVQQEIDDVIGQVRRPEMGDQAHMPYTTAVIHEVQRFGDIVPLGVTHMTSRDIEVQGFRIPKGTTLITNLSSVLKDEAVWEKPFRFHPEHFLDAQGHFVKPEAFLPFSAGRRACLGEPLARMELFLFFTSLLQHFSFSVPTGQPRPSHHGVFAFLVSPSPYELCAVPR
Cytochrome P450 2C19 (Homo sapiens), sequence (P33261 whole entry, looked up): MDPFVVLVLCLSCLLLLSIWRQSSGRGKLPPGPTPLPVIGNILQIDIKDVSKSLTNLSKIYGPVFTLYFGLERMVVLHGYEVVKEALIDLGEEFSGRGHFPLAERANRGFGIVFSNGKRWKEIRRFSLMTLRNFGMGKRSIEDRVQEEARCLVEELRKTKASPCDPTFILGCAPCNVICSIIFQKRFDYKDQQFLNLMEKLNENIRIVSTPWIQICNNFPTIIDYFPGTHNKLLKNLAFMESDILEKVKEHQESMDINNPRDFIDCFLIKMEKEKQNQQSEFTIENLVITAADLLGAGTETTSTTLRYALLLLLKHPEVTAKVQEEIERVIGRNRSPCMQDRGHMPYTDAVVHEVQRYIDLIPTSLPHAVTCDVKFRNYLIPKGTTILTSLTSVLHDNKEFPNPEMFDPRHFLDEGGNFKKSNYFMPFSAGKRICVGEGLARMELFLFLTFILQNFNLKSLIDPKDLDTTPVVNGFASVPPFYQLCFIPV
Acetylcholinesterase (Homo sapiens), sequence (P22303 whole entry, looked up): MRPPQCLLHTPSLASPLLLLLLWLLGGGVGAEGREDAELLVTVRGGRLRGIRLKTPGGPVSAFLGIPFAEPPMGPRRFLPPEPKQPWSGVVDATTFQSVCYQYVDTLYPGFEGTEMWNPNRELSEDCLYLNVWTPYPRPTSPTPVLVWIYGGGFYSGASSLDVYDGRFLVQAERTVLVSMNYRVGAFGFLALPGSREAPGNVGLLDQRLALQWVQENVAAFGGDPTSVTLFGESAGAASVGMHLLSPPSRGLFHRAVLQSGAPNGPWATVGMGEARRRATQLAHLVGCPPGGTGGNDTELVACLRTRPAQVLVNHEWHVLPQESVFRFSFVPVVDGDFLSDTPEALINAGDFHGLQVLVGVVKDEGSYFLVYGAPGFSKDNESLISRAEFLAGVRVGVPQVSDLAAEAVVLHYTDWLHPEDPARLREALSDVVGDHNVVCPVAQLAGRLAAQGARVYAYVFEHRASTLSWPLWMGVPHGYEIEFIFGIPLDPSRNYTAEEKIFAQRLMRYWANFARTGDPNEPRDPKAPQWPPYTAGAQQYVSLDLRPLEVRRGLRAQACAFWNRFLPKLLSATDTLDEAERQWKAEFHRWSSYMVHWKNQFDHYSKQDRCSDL
Cytochrome P450 1A2 (Homo sapiens), sequence (P05177 whole entry, looked up): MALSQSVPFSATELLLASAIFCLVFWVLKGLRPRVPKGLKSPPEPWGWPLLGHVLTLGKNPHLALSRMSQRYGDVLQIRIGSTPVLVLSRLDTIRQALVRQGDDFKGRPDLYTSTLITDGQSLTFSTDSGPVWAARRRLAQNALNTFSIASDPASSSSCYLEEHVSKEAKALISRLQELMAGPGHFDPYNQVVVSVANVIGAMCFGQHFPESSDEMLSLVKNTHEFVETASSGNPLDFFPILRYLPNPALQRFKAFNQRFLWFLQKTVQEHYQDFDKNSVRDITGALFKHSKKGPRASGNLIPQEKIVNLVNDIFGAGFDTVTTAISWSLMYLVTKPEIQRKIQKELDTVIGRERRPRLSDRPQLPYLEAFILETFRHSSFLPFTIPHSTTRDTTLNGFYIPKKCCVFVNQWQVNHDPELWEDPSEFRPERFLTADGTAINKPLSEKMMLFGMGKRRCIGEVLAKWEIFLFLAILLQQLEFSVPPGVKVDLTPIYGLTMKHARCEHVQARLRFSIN
Cytochrome P450 2C9 (Homo sapiens), sequence (P11712 whole entry, looked up): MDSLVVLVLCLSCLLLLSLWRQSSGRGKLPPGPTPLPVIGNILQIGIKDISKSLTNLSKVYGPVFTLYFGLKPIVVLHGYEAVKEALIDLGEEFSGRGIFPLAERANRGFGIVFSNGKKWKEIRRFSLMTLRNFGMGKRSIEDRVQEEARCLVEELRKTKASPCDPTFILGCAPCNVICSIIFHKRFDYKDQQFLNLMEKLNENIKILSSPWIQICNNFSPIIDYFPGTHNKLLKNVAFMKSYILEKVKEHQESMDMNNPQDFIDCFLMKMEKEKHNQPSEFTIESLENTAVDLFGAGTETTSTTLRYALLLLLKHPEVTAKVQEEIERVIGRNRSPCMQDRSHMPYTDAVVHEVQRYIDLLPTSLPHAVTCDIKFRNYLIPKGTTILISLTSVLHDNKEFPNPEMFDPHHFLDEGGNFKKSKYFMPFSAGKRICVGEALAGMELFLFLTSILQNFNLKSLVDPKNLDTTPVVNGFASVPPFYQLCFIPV

As to `C#CCN1C(=O)COc2cc(F)c(N3C(=O)C4=C(CCCC4)C3=O)cc21`, the Potency entry in assay [1] and in assay [2] was “inactive” in each case. The Potency was 44.8 µM (active) in assay [3], 71 µM (active) in assay [4], 3.99 µM (active) in assay [5] and 35.6 µM (active) in assay [6].
For the molecule `CCN(CC)c1nc(C)cc(OP(=S)(OC)OC)n1`, the Potency result in assay [2] is “inactive”. The Potency was 0.178 µM (active) in assay [7], 22.4 µM (active) in assay [4], 1.78 µM (active) in assay [5] and 2.24 µM (active) in assay [6].
With `N#CCCC#N`, the Potency result in assay [1], in assay [2], in assay [3], in assay [7], in assay [4] and in assay [5] was “inactive” throughout. For the same molecule, the Potency result in assay [6] is “inactive”.
In the case of `CC1CN1P(=O)(N1CC1C)N1CC1C` (stereo not drawn), the Potency result in assay [1], in assay [2], in assay [7], in assay [4], in assay [5] and in assay [8] was “inactive” each time. For the same molecule, the Potency result in assay [6] is “inactive”.
Regarding `Clc1cccc(N2CCNCC2)c1`, the Potency entry in assay [1], in assay [2], in assay [7], in assay [4], in assay [8] and in assay [6] was “inactive” throughout. The Potency in assay [3] is 5.49 µM (active).
For `COc1cc(OC)nc(Oc2cccc(Oc3nc(OC)cc(OC)n3)c2C(=O)O)n1`, the Potency result in assay [1], in assay [2], in assay [3], in assay [7], in assay [4] and in assay [5] was “inactive” throughout. For the same molecule, in assay [6], the Potency result is “inactive”.
Turning to `CC(C)CC(N(C)C)C1(c2ccc(Cl)cc2)CCC1` (stereo not drawn), the results for the Potency in assay [3] and in assay [7] were 4.36 µM (active) and 9.77 µM (active), respectively. Moreover, the Potency entry in assay [4] and in assay [5] was “inactive” in each case.
On to `CCCCOP(=O)(O)OCCCC`, for which the Potency entry in assay [1], in assay [2], in assay [5], in assay [8] and in assay [6] was “inactive” throughout. The Potency in assay [7] was 56.4 µM (active).
`COC(=O)C1=CCCN(C)C1`: the Potency result in assay [1], in assay [2], in assay [7], in assay [4], in assay [5] and in assay [8] was “inactive” throughout. Further, the Potency entry in assay [6] was “inactive”.
As for `CCCCC(=O)Cl`, the Potency result in assay [1], in assay [2], in assay [7], in assay [4], in assay [8] and in assay [6] was “inactive” in each case.
As to `CCCCCCBr`, the Potency result in assay [8] is “inactive”.
On to `OCCBr`, for which the Potency entry in assay [1], in assay [2], in assay [7], in assay [4], in assay [8] and in assay [6] was “inactive” each time.
As for `CCCCOC(=O)[C@@H](C)Oc1ccc(Oc2ccc(C#N)cc2F)cc1`, the Potency result in assay [1], in assay [2] and in assay [6] was “inactive” throughout. The Potency in assay [7] is 19.9 µM (active); in assay [4] it was 7.92 µM (active); in assay [5] it was 31.5 µM (active).
As to `ClC(Cl)C(Cl)Cl`, the Potency entry in assay [1], in assay [2], in assay [3], in assay [7], in assay [4] and in assay [8] was “inactive” throughout. Also, the Potency entry in assay [6] is “inactive”.
In the case of `N#CCNCC#N`, the Potency result in assay [1], in assay [2], in assay [3], in assay [7], in assay [4] and in assay [8] was “inactive” each time. The Potency entry in assay [6] was “inactive”.
As to `CC1(C)C(=O)NC(=O)NC1=O`, the Potency result in assay [1], in assay [2], in assay [3], in assay [4], in assay [8] and in assay [6] was “inactive” each time. Further, the Potency in assay [5] was 35.6 µM (active).
Turning to `COP(=S)(OC)Oc1ccc(S(N)(=O)=O)cc1`, the Potency result in assay [1] and in assay [2] was “inactive” throughout. Further, the Potency is 1.38 µM (active) in assay [7] and 3.47 µM (active) in assay [4].
Regarding `C=CC1CC=CCC1` (stereo not drawn), the Potency result in assay [1], in assay [2], in assay [3], in assay [7], in assay [4] and in assay [6] was “inactive” in each case.
For the molecule `CC(COc1ccc(Oc2ccccc2)cc1)Oc1ccccn1` (stereo not drawn), the Potency result in assay [1], in assay [2], in assay [3] and in assay [6] was “inactive” throughout. In addition, the results for the Potency in assay [7], in assay [4] and in assay [5] were 10 µM (active), 15.9 µM (active) and 15.9 µM (active), respectively.
In the case of `CC1=NNC(=O)N(/N=C/c2cccnc2)C1`, the Potency entry in assay [1], in assay [2], in assay [3], in assay [8] and in assay [6] was “inactive” throughout. Also, the Potency in assay [5] was 35.6 µM (active).
As to `CN/C(=N\[N+](=O)[O-])NCC1CCOC1` (stereo not drawn), in assay [8], the Potency result is “inactive”.
The same measure, in the same setting: in the case of `C[C@]12CC[C@H]3[C@@H](CC=C4C[C@@H](O)CC[C@@]43C)[C@@H]1CC[C@@H]2O` it was “inactive”.
As to `CN1C(=S)CN=C(c2ccccc2)c2cc(Cl)ccc21`, the Potency result in assay [1], in assay [2], in assay [3] and in assay [8] was “inactive” each time. For the same molecule, the values for the Potency in assay [7] and in assay [4] were 21.9 µM (active) and 17.4 µM (active), respectively.
In the case of `COC(=O)c1ccccc1S(=O)(=O)NC(=O)N(C)c1nc(C)nc(OC)n1`, the Potency result in assay [1], in assay [2], in assay [3], in assay [4], in assay [5] and in assay [8] was “inactive” each time. Also, the Potency result in assay [6] was “inactive”.
Consider `CCC(C)n1c(=O)[nH]c(C)c(Br)c1=O` (stereo not drawn), for which the Potency result in assay [1], in assay [2], in assay [3], in assay [8] and in assay [6] was “inactive” in each case. In assay [7], the Potency is 39.9 µM (active).
Turning to `CCOP(=S)(OCC)Oc1nc(Cl)n(C(C)C)n1`, the Potency in assay [7] is 0.252 µM (active); in assay [4], 5.03 µM (active); in assay [5], 2.24 µM (active); in assay [6], 1.59 µM (active). Besides, in assay [8], the Potency entry is “inactive”.
Take `COc1ccc2c(c1OC)CN1CCc3cc4c(cc3C1C2)OCO4` (stereo not drawn): the Potency in assay [1] was 1.38 µM (active); in assay [3], 0.246 µM (active); in assay [7] it was 0.977 µM (active); in assay [4], 30.9 µM (active); in assay [5], 15.5 µM (active).
With `CC(C)CP(=S)(S)CC(C)C`, the Potency entry in assay [1], in assay [2] and in assay [5] was “inactive” throughout. Also, the Potency is 56.4 µM (active) in assay [7], 31.7 µM (active) in assay [4] and 35.6 µM (active) in assay [6].
`COC(=O)C(c1ccccc1)C1CCCCN1` (stereo not drawn): the Potency entry in assay [1], in assay [2], in assay [5] and in assay [6] was “inactive” in each case. For the same molecule, the Potency in assay [3] was 22.5 µM (active).
With `[As]#[In]`, the Potency result in assay [1], in assay [2], in assay [3], in assay [7], in assay [5] and in assay [8] was “inactive” throughout. Moreover, the Potency entry in assay [6] was “inactive”.

Values taken from PubChem BioAssay (Tox21).
